According to PubChem BioAssay (NCI):
About 79,000 compounds went through this panel and 15% of them were active in at least one assay; those are over-represented in the sample as a whole. Activity calls are given as the source filed them. No stated cut-off is given here; in the data, active means growth inhibition above about 70%; inactive means the rest.

Experiments:
[1] = NCI Yeast Anticancer Drug Screen. Data for the rad50 strain (AID 155);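 further: 0% = growth of vehicle-only cultures of the same strain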; settings: S. cerevisiae rad50 strain growth inhibition; at 50.0 µM; stronger effect = higher value
How it was run: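 Relative growth inhibition (compound vs vehicle) was measured in yeast with a defined repair-gene alteration.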

[2] = NCI Yeast Anticancer Drug Screen. Data for the mec2-1 strain (AID 157); settings: S. cerevisiae mec2-1 strain, at 50.0 µM, stronger effect = higher value
How it was run: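 Cells of the genetically defined mec2-1 yeast strain are incubated with test compound. Inhibition of growth is calculated against vehicle-treated controls.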

[3] = NCI Yeast Anticancer Drug Screen. Data for the sgs1 mgt1 strain (AID 161);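 further: 0% = growth of cultures given vehicle only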; settings: S. cerevisiae sgs1 mgt1 strain, at 50.0 µM, stronger effect = higher value
How it was run: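 Mutant yeast exposed to compound; growth scored against vehicle-only wells.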

[4] = NCI Yeast Anticancer Drug Screen. Data for the cln2 rad14 strain (AID 165);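 further: 0% = growth equal to vehicle treated cultures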; settings: S. cerevisiae cln2 rad14 strain, at 50.0 µM, stronger effect = higher value
How it was run: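 The screen exposed genetically defined yeast (cln2 rad14) to test compounds and scored growth inhibition relative to vehicle-treated controls.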

[5] = NCI Yeast Anticancer Drug Screen. Data for the bub3 strain (AID 167); settings: S. cerevisiae bub3 mutant strain, at 50.0 µM, stronger effect = higher value
How it was run: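 Screening used yeast with an engineered genetic alteration affecting cell cycle control. Compound-exposed cultures were compared with vehicle cultures, and reduced growth was taken as inhibition.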

[6] = NCI Yeast Anticancer Drug Screen. Data for the mlh1 rad18 strain (AID 175); settings: S. cerevisiae mlh1 rad18 strain growth inhibition; at 50.0 µM; stronger effect = higher value
How it was run: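 Compound-treated yeast growth, normalised to vehicle controls. Strain bears defined DNA repair mutations.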

Measured: growth inhibition

CCCCc1c(O)c(N=NC(=O)C[N+](C)(C)C)c2ccccc2c1O
inactive: [1] 31.5% | [2] 40.2% | [3] 22.8% | [4] 11.6% | [5] 0.85% | [6] 36.9%

COc1ccc2c(c1)CCC1=C2CC2C(=O)C1(C)CCC2(C)OC(C)=O (stereo unspecified)
inactive: [1] -4.35% | [2] -11.1% | [3] -1.3% | [4] -40.5% | [5] 10.1% | [6] -14.2%

CCOc1ccc(NC(=O)/C=C/c2ccco2)cc1
inactive: [1] -12% | [2] -8.75% | [3] 13.9% | [4] 22% | [5] 5.3% | [6] 3%

COC(=O)c1ncn(Cc2ccccc2)c1O (tested in a mixture with another compound)
inactive: [1] 8.7% | [2] -2.2% | [3] 8.55% | [4] 16.3% | [5] 8.15% | [6] 36%

Cn1c(SCc2ccc(F)cc2)nnc1C12CC3CC(CC(C3)C1)C2
inactive: [1] -32.2% | [2] -12.2% | [3] -22.6% | [4] -1.95% | [5] -17.4% | [6] -48.1%

COc1cccc2c1OC(=O)NC2O (stereo unspecified)
inactive: [1] -8.35% | [2] -4.3% | [3] -17.9% | [4] -13.5% | [5] -20.4% | [6] 4.3%

CCCC(C)(C)COC(=O)Cc1ccccc1
inactive: [1] 40.3% | [2] 42% | [3] 55.9% | [4] 23.8% | [5] 23.6% | [6] 46.2%

COc1cc2nc(C(O)C(O)c3nc4cc(OC)c(OC)cc4[nH]3)[nH]c2cc1OC (stereo unspecified)
inactive: [1] -8% | [2] 3.35% | [3] 19.6% | [4] 6.85% | [5] -1.1% | [6] 38.7%

CC(=O)Nc1ccc(C(=O)N2C(=N)C(C#N)=C(O)/C2=C\c2ccc(Cl)c(Cl)c2)cc1
inactive: [1] -7.3% | [2] -5.7% | [3] -18.4% | [4] 1.3% | [5] -20.8% | [6] 2.15%

CN1CCN(CCCBr)CC1
inactive: [1] -8.85% | [2] -5.3% | [3] -24.9% | [4] -31.8% | [5] -31.9% | [6] -4.3%

O=c1oc2nc(-c3ccccc3)[nH]c(=O)c2c(O)c1Cc1ccccc1
inactive: [1] 6.35% | [2] 2.75% | [3] 1.55% | [4] 8.7% | [5] 27.6% | [6] 26.9%

COc1ccc2c(c1)CC[C@@H]1[C@@H]2CC[C@]2(C)[C@H](S)CC[C@@H]12
inactive: [1] -3.45% | [2] -15.7% | [3] 21.4% | [4] -41% | [5] 18.1% | [6] -7.3%

CCC(C)C(NS(=O)(=O)Cc1ccccc1)C(=O)O (stereo unspecified)
inactive: [1] -3.85% | [2] 16.4% | [3] 3.05% | [4] 10.9% | [5] -10.3% | [6] 6.8%

Cc1cc(Cl)c(O)c(-c2cc(-c3ccc([N+](=O)[O-])cc3)c3c(N)[nH]c(=O)nc3n2)c1
inactive: [1] 44.1% | [2] -4.65% | [3] 35.5% | [4] 6.2% | [5] 19.6% | [6] 38%

CCCCOB(OCCCC)OCCCC
inactive: [1] 6.1% | [2] -3.25% | [3] -12.6% | [4] 11.8% | [5] -1.65% | [6] -21.9%

N#CCC(=O)NCc1ccncc1
inactive: [1] -13.8% | [2] -50.4% | [3] -24.7% | [4] 7.85% | [5] -41% | [6] -13.1%

C=C(Cl)/C(=C\Cl)CCC(Cl)C(C)C (stereo unspecified)
inactive: [1] 19.6% | [2] 15.2% | [3] 3.1% | [4] 29.1% | [5] -15.3% | [6] 4.25%

CN(C)C1=NS(=O)(=O)N=C(N(C)c2ccccc2)O1
inactive: [1] 14.5% | [2] 6.65% | [3] 6.45% | [4] 16.8% | [5] 8.15% | [6] 10.5%

C[C@H](CCC(=O)O[C@@H]1CC[C@@]2(C)C(CC[C@H]3[C@@H]4CC[C@H]([C@H](C)CCc5nc6ccccc6[nH]5)[C@@]4(C)CC[C@@H]32)C1)[C@H]1CC[C@H]2[C@@H]3CCC4C[C@H](O)CC[C@]4(C)[C@H]3CC[C@]12C (stereo partly specified)
inactive: [1] 5.8% | [2] -2.55% | [3] -16.4% | [4] 11.3% | [5] 6.2% | [6] -6.05%

CCC(c1ccccc1)C(C(=O)O)C(=O)O (stereo unspecified)
inactive: [1] 5.95% | [2] -5.35% | [3] 0.55% | [4] -16.8% | [5] 6.35% | [6] 6.65%

O=[N+]([O-])c1ccc(-n2nnc3ccccc32)nc1
inactive: [1] -3.9% | [2] -4.85% | [3] -7.35% | [4] -16.6% | [5] 7.5% | [6] -9.75%

ClC[C@H]1C[C@@H]2C[C@@H]1[C@H]1O[C@@H]21
inactive: [1] -7.4% | [2] -21.6% | [3] -11.2% | [4] -5.35% | [5] -9.6% | [6] 10.8%

S=C(Nc1ccccc1)Nc1nc(-c2ccccc2)c(N=Nc2ccccc2)s1
inactive: [1] 29.8% | [2] -1% | [3] 4.05% | [4] 10.1% | [5] 12.9% | [6] 2%

N#CC(c1ccccc1)C(c1ccccc1)c1cccc2ccccc12 (stereo unspecified)
inactive: [1] 12.2% | [2] 12.3% | [3] 5.7% | [4] -6.85% | [5] -3.3% | [6] 15.6%

CC(=O)Oc1cc2oc([O-])c[n+]2c2ccccc12
inactive: [1] 28.6% | [2] 14.2% | [3] 22.7% | [4] 5.45% | [5] 12.6% | [6] 0.95%

O=C(CCc1ccccc1)NC(=S)Nc1cccc([N+](=O)[O-])c1
inactive: [1] -1.75% | [2] 25.9% | [3] 53.5% | [4] -13.8% | [5] 52.2%
active: [6] 86%

c1ccc(-c2ccc3ncccc3c2)cc1
inactive: [1] -17.9% | [2] 3.5% | [3] 5.05% | [4] -34.4% | [5] -0.4% | [6] 2.3%

[NH-]c1ncnc2c1N=C[N+]2=CC=CCO
inactive: [1] -1.6% | [2] -17% | [3] -19.7% | [4] -7.6% | [5] -28.4% | [6] -10.7%

C[N+](C)(C)CC(=O)N/N=C(/Cc1cc(=O)oc2cc(O)ccc12)C(=O)Nc1ccc(Cl)cc1
inactive: [1] 7.35% | [2] -2.45% | [3] -11.3% | [4] -15.7% | [5] -19.8% | [6] -10.8%

Cc1c(Cl)cccc1NC(=O)Nc1ccccc1
inactive: [1] -1.35% | [2] 3.3% | [3] -6.25% | [4] -8.1% | [5] 4.1% | [6] 7.65%

Nc1cccc(N)n1
inactive: [1] 7.65% | [2] -12.2% | [3] -15.8% | [4] 5.7% | [5] -0.7% | [6] -14.6%

C=COS(=O)O
inactive: [1] -0.65% | [2] -3.45% | [3] -4.85% | [4] -6.7% | [5] 12.3% | [6] -0.15%

O=C(O)CSc1ccn(Cc2ccccc2)c1
inactive: [1] -8.15% | [2] -18.5% | [3] -43.1% | [4] -22.8% | [5] -56.8% | [6] -22.6%

Cc1nc(N)sc1C(=O)/C=C\c1ccc2c(c1)OCO2
inactive: [1] 21.4% | [2] -3.2% | [3] 23.4% | [4] 10.3% | [5] 5.2% | [6] 35.4%

CC(C)/C(Cl)=N\OC(NC(=O)P(=O)(c1ccccc1)c1ccccc1)(C(F)(F)F)C(F)(F)F
inactive: [1] 58.5% | [2] 52.2% | [3] 50.8% | [4] 65.5% | [5] 52.4% | [6] 60.9%

c1cc2c(cc1CC1CO1)OCO2 (stereo unspecified)
inactive: [1] -12.2% | [2] -11.7% | [3] 0.85% | [4] -18.4% | [5] -22.5% | [6] 15%

Cc1cc(=O)[nH]c(-n2[nH]c(C)c(CCO)c2=O)n1
inactive: [1] -13.3% | [2] -17.2% | [3] 14.8% | [4] 19.9% | [5] -5.9% | [6] 18.4%

NCC(O)CSc1ccccc1 (stereo unspecified)
inactive: [1] -10.6% | [2] 4.15% | [3] -6.85% | [4] -16.7% | [5] -1.3% | [6] -6.8%

O=Cc1cc2c(cc1Br)OCO2
inactive: [1] 39.7% | [2] 16.1% | [3] 22.3% | [4] 10.2% | [5] -25.6% | [6] 8.3%

Cc1cc(=O)[nH]c(=O)[nH]1
inactive: [1] 5.85% | [2] -7.55% | [3] -16.6% | [4] -4.15% | [5] -17.7% | [6] -5.4%

Brc1cnc2nc(Cc3ccccc3)[nH]c2c1
inactive: [1] 5.05% | [2] 7.7% | [3] 17.3% | [4] -52.3% | [5] 27% | [6] 2.9%
